Each structure is given as a SMILES string. Among all 360,000 compounds or so, about 9,100 (2.5%) were called active. Another 4% or so got no clear call; they are omitted. No stated cut-off is given here; in the data, active means max response below about -50%; inconclusive means no clear call, values can overlap the other calls; inactive means above that. For the sample, actives were picked, then their nearest neighbours and some compounds at random.
On the % scale 0 is the no-effect control and ±100 the full control effect.

Chain of D(3) dopamine receptor (Homo sapiens) (P35462 whole entry, looked up): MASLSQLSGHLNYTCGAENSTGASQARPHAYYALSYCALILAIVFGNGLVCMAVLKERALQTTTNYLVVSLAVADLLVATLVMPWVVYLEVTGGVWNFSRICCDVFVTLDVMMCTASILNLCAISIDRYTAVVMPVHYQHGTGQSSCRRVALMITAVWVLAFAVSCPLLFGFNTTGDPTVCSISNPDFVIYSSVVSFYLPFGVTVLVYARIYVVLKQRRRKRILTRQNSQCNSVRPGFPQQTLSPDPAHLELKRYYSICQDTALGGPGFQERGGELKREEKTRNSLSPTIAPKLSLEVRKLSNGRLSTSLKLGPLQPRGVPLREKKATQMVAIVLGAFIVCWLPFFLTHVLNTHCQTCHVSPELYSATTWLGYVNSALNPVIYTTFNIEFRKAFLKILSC

The assay has as its target D(3) dopamine receptor (Homo sapiens) (UniProt P35462). Nature of the assay: qHTS of D3 Dopamine Receptor Antagonist: qHTS. Particulars: D3R cells, DiscoveRx beta-arrestin luminescence, antagonist mode; hits give low values. The method in brief: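 Cells expressing the human receptor were seeded at 1500 cells/well, incubated overnight at 37 degrees C in 5% CO2, then exposed to library compounds with dopamine controls for 90 minutes at 37 degrees C before luminescent detection.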
On the technique in general: qHTS replaces the single test concentration by a dilution series.
As for `Cc1cccc(NC(=S)NCc2ccc3[nH]c4c(c3c2)CCCC4)c1`, the max response, negative = inhibition was -3.36% (inactive).

With `CCCCN(C)CCC(=O)Nc1ccc(Cl)cc1`, the max response, negative = inhibition is -52.6% (active).

For `COc1cccc(C(NC(C)=O)c2nc(-c3ccccc3OC)cs2)c1` (configuration not stated), the max response, negative = inhibition was 0% (inactive). Under `CC(C)CN1C(=O)CN(S(C)(=O)=O)CC1(C)C(=O)NCc1ccccc1` (configuration not stated) stands 18.8% (inactive). The same measure for `Cc1[nH]c2ccccc2c1C(=O)c1cc([C@H](NC(=O)OC(C)(C)C)C(C)C)sc1N`: 17.9% (inactive); for `COc1ccc(C(C)C)cc1-c1ccc2nncn2c1`: -20% (inactive).

For `CCc1nc(NCCO)c(C#N)c2c1CCCC2`, the max response, negative = inhibition is -13.6% (inactive). For the compound `C=CCc1cc(C)ccc1OCCCn1ccnc1`, the max response, negative = inhibition is -3.51% (inactive). Regarding `O=C1[C@H]2[C@@H](c3ccc(C(F)(F)F)cc3)N[C@]3(CCCN(Cc4ccc(Br)cc4)C3=O)[C@H]2C(=O)N1Cc1ccccc1`, the max response, negative = inhibition was 29.8% (inactive). The same measure for `Cc1nn(C)cc1CNC(=O)Nc1ccc(Cl)cc1`: 6.1% (inactive); for `COc1cccc(C2=CC(=O)C[C@H](c3ccc(F)cc3)C2)c1OC`: -8.44% (inactive); for `O=C(NC1=NCCS1)c1ccc(Cl)s1`: -77% (active). Under `CCSC1=C(C#N)C(=O)n2c1cc1c2CCCC1` stands -65.6% (active); under `CC(=O)Oc1ccc(Cn2c(C)c(C(=O)NCc3ccc(C#N)cc3)sc2=O)cc1`, -1.7% (inactive); under `Cc1c(Cl)cccc1NC(=O)NCCCN1CCCC1=O`, -2.4% (inactive). In the case of `COc1ccc(NC(=O)N2CCC(Cc3ccccc3)CC2)cc1`, the max response, negative = inhibition was -18% (inactive). With `CC(=O)N1CCN(CC(c2ccccc2)c2ccccc2)CC1`, the max response, negative = inhibition was 18.7% (inactive). In the case of `COc1ccc2cc1Oc1ccc(cc1)C[C@H]1c3cc(c(OC)cc3CCN1C)Oc1c(O)c(OC)cc3c1[C@H](C2)N(C)CC3`, the max response, negative = inhibition is -18.7% (inactive).

For the compound `O=C(Cc1ccc([N+](=O)[O-])cc1)N/N=C/c1ccco1`, the max response, negative = inhibition is 3% (inactive).

With `COc1ccc(-c2c(C#N)cnc(C)c2C)c(O)c1OC`, the max response, negative = inhibition was 9.2% (inactive). With `CC(C)CCNC(=O)c1[nH]c(C(F)(F)F)nc1-c1ccccc1`, the max response, negative = inhibition is 0% (inactive).

For the compound `COc1ccc(COC[C@H](CC(C)C)N2CCN(C(=O)c3cccc(C(F)(F)F)c3)CCC2=O)cc1`, the max response, negative = inhibition was 0% (inactive). On to `CCS(=O)(=O)c1ccc(O)c(NC(=O)COc2ccc(Cl)cc2)c1`, for which the max response, negative = inhibition was 0.528% (inactive).

For the compound `CN1CCN(c2ccc3c(c2)OC[C@H](Cc2ccccc2)NS3(=O)=O)CC1`, the max response, negative = inhibition was -23% (inactive). For `N#Cc1nc(N)nc(N(c2ccccc2)c2ccccc2)n1`, the max response, negative = inhibition was -74% (active).

On to `Cc1ccc([C@@H]2CC(=O)[C@@H]3CN(S(=O)(=O)c4ccc(C)cc4)[C@H](c4ccccc4F)C[C@@H]3N2S(=O)(=O)c2ccc(Cl)cc2)cc1`, for which the max response, negative = inhibition is 4.51% (inactive). The same measure for `CC(=O)c1cc(-c2ccccc2)[nH]c1N1CCCC1`: 0% (inactive). In the case of `COc1ccc(CN2CCN(Cc3ccc(OC)c(OC)c3OC)CC2)cc1`, the max response, negative = inhibition is -14% (inactive).

`CCOC(=O)c1sc(NC(=O)c2cc(S(=O)(=O)N3CCOCC3)ccc2C)nc1C`: the max response, negative = inhibition was -55.1% (active). As for `Fc1ccc(N2CCN(Cc3cnc(Oc4ccc(Br)cc4)s3)CC2)cc1`, the max response, negative = inhibition is -67.9% (active). Under `O=C(CSc1c2c(nc3ccc(Cl)cc13)CCCC2)NCc1ccco1` stands -79.5% (active); under `O=C1CCC(C(=O)OCC(=O)Nc2ccc(OC(F)F)cc2)=NN1`, 12.8% (inactive).

Regarding `COC(=O)C[C@H]1C=C[C@H](NC(=O)c2ccc(F)cc2)[C@@H](CO)O1`, the max response, negative = inhibition is 0% (inactive). Under `Cc1cc(=O)oc(C)c1C(=O)NCCN(C)Cc1ccccc1` stands -76.1% (active).

`OC(COc1ccc2c(c1)CCC2)CN1CCN(c2cccc(Cl)c2)CC1` (configuration not stated): the max response, negative = inhibition was 0% (inactive).

`O=C(CCCn1c(=O)[nH]c2cc(Cl)ccc2c1=O)NCCN1CCN(c2ccccc2)CC1`: the max response, negative = inhibition is -29.2% (inactive). Under `O=C1C=C(c2cccc(Cl)c2O)C[C@@H](c2ccc(F)cc2)C1` stands -58.3% (active); under `COc1ccc(OC)c(NC(=O)c2sc3nc(C)cc(C)c3c2N)c1`, 22.5% (inactive); under `Cc1cccc(NC(=O)c2cc(S(=O)(=O)N3CCC4(CC3)OCCO4)ccc2F)c1`, -11.3% (inactive). As for `FC(F)(F)c1cccc(-c2nc3ccccc3n2C(c2ccccc2)c2nc3ccccc3[nH]2)c1` (configuration not stated), the max response, negative = inhibition was 7.98% (inactive). For the compound `CSC1=NN(c2ccccc2)CN(c2ccccc2)N1C`, the max response, negative = inhibition was -6.6% (inactive). The same measure for `CCC(=O)N1Cc2cc(C(=O)NCc3cccc(F)c3)nc(-c3cccc(C4=CCCC4)c3)c2[C@H]1CCO`: -8.57% (inactive); for `CN1CCN(CCCCOc2ccccc2-c2ccccc2)CC1`: -71% (active). With `O=C(NC(=S)N1CCN(Cc2ccccc2)CC1)c1ccccc1`, the max response, negative = inhibition was -1.99% (inactive). Under `O=C(N/N=C/c1ccc(Cl)cc1)c1nc2ccc([N+](=O)[O-])cc2c(=O)[nH]1` stands 9.98% (inactive); under `CC(C)Cc1ccc(-c2cc3nc(NCc4cccc(Cl)c4)ccn3n2)cc1`, 16.3% (inactive). As to `COC(=O)CCNC(=O)c1ccc2[nH]c(C)c(C)c2c1`, the max response, negative = inhibition was -22.3% (inactive).

`CCc1nc2c(OCc3ccccc3)cccn2c1N(C)C(=O)c1ccco1`: the max response, negative = inhibition is -0.512% (inactive). For `CCN1C(=O)/C(=C\N2CCN(c3cccc(Cl)c3)CC2)SC1=S`, the max response, negative = inhibition was -22.6% (inactive). Consider `O=C(NC(=S)N1CCc2ccccc21)c1ccco1`, for which the max response, negative = inhibition is -1.16% (inactive). The same measure for `CCCCOCCCNC(=O)C[C@@H]1C[C@@]2(C(=O)OC)CCCCC=C2N(CCC2=CCCCC2)C1=O`: 0% (inactive); for `CCOC(=O)[C@]12CCCC=C1N(Cc1ccc3c(c1)OCO3)C(=O)[C@H](CC(=O)N1CCN(C(=O)c3ccco3)CC1)C2`: -0.946% (inactive). Under `CCOC(=O)c1cc(-c2sc(NC(=O)c3ccccc3)nc2C)n(CCO)n1` stands -12.9% (inactive); under `CCCNC(=O)C1(C)CCCN(C(=O)c2oc3ccccc3c2C)C1` (configuration not stated), -13.3% (inactive); under `C[C@H](NC(=O)[C@@H]1CCCN1C(=O)[C@@H]1CCCN1C(=O)c1ccccc1)c1ccccc1`, -14.2% (inactive). Under `COc1ccc(Br)cc1/C=N/Nc1ccc(S(=O)(=O)Nc2ccccc2C(=O)O)cc1[N+](=O)[O-]` stands -66% (active); under `CCOC(=O)C1C(=O)NCC1c1ccccc1` (configuration not stated), -22.2% (inactive).

In the case of `O=C(Nc1ccc(C2CC2(Cl)Cl)cc1)c1cccc([N+](=O)[O-])c1` (configuration not stated), the max response, negative = inhibition was -14.6% (inactive). `CC(=O)Nc1cccc(-c2cc(NC(C)=O)c3ncc(-c4ccccc4)n3c2)c1`: the max response, negative = inhibition was 10.2% (inactive).

Regarding `CC(O)(c1cccc(F)c1)c1nc(-c2ccc3c(c2)OCO3)cs1` (configuration not stated), the max response, negative = inhibition is -22.4% (inactive).

Regarding `O=S(=O)(c1ccc(Cl)cc1)c1nc(-c2ccccc2F)oc1NCCN1CCOCC1`, the max response, negative = inhibition was -10.5% (inactive). The same measure for `C=CCOc1cccc(C2C(C(=O)c3ccc(C)o3)=C(O)C(=O)N2CCN2CCOCC2)c1` (configuration not stated): 0.324% (inactive). With `COc1cccc(CNC(=O)Cc2csc(Nc3nc(=S)[nH]c4ccccc34)n2)c1`, the max response, negative = inhibition is 11.5% (inactive). The same measure for `CCn1c(-c2ccncc2)n[nH]c1=S`: 0.921% (inactive); for `COc1ccc(CCC(C)N2CCc3ccccc3C2)cc1` (configuration not stated): -112% (active); for `COc1ccc([C@H]2N[C@]3(CCCN(CC4CCCCC4)C3=O)[C@H]3C(=O)N(C)C(=O)[C@@H]23)cc1`: -3.44% (inactive). As to `COc1ccccc1C(c1nnnn1C(C)(C)C)N1CCN(Cc2ccccc2)CC1` (configuration not stated), the max response, negative = inhibition was -90.6% (active). For the compound `Cc1cc(=O)oc2cc(NC(=O)C3CC(=O)N(Cc4ccccc4)C3)ccc12` (configuration not stated), the max response, negative = inhibition was -60.6% (active).

Take `CC(C)(O)C1=C[N+](=O)CC=C1`: the max response, negative = inhibition was -16.9% (inactive). Regarding `CCNC(=O)C1(C)CCCN(C(=O)c2c(C)noc2C)C1` (configuration not stated), the max response, negative = inhibition was 0% (inactive). Regarding `Clc1cccc(-c2nc3nc4ccccc4nc3n2Cc2ccco2)c1`, the max response, negative = inhibition was -72.7% (active). The same measure for `CCCCCCCCN1C(=O)[C@H](CC(=O)NCc2cccc3ccccc23)C[C@@]2(C(=O)OC)CCCCC=C12`: 10.6% (inactive); for `CC(C)(C)N1C(=O)c2c(C(=O)OCc3ccccc3)[nH]c(-c3ccccc3)c2C1=O`: -3.03% (inactive).

Turning to `COc1ccc(S(=O)(=O)N(C)C)cc1NC(=O)COC(=O)c1n[nH]c2ccccc12`, the max response, negative = inhibition is 16% (inactive). Under `COc1ccc(CN2C3CCCC2CC(NC(=O)c2cccc(F)c2)C3)cc1` (configuration not stated) stands -88.5% (active); under `Cc1ccc(S(=O)(=O)N[C@H](CO)C(C)C)cc1`, -14.1% (inactive). The same measure for `COc1cccc(-c2cc3nc(NCCOc4ccccc4Cl)n(C)c(=O)c3s2)c1`: 18.3% (inactive); for `CN1OC[C@@H]2CN(C(=O)C(C)(C)C)[C@H](c3ccc(-n4ccnc4)cc3)C[C@@H]21`: 22.8% (inactive); for `CS(=O)(=O)c1cccc(-c2ccc3nncn3c2)c1`: -15.7% (inactive). The same measure for `COc1ccccc1C(=O)NCCC(=O)NC1=NCCS1`: 0% (inactive); for `CC(=O)N/C(=C/c1ccc(OC(F)F)cc1)C(=O)O`: -58.1% (active); for `O=C(c1cc2ccccc2o1)N1CCN(S(=O)(=O)c2ccc(Cl)s2)CC1`: -0.155% (inactive).

With `CCOc1ccccc1NC(=O)c1cc(S(=O)(=O)N2CCC3(CC2)OCCO3)ccc1F`, the max response, negative = inhibition was -83.8% (active). Consider `Cc1cc2nc(-c3ccc(F)cc3)c(Cc3ccsc3)n2c(C)c1Br`, for which the max response, negative = inhibition was 28.2% (inactive). The same measure for `COC(=O)[C@@]12C[C@@H](CC(=O)NCCCCc3ccccc3)C(=O)N(Cc3ccccc3)C1=CCC(C)(C)C2`: -9.89% (inactive); for `Cc1cc(=O)oc(C)c1C(=O)NC1CC(C)(C)NC(C)(C)C1`: -75.7% (active). Under `COc1ccc(C(=O)OCC(=O)NCC2CCCCC2)cc1S(=O)(=O)N1CCCc2ccccc21` stands 8.09% (inactive).

Source of the values: PubChem BioAssay AID652054 (National Center for Advancing Translational Sciences (NCATS), 2013).
